Results on five compounds are retold here after PubChem BioAssay.

Test [1] is described as follows: optical density shifts of acrAB sulA E. coli – strain DRC41, OD650, 48 h, E. coli filamentation inducer project, primary screen (AID 1152).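 Note: E. coli MC1000 strain DRC41 lacking acrAB efflux pump and sulA.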 The settings on record: higher = more signal, called active from +8 up or from −8 down.
The nature of test [2]: probe aLefty1 binding on compound microarray – biochemical, small-molecule microarray, 635/667 nm fluorescence, primary screen (AID 1153).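 Note: score merges spot fluorescence with signal-to-noise ratio from the scanned slide images.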 The settings on record: higher = more signal.
Test [3] can be described thus: plasmodial surface anion channel blockers, osmotic lysis – cell-based, P. falciparum Indochina, OD700, 1 h, primary screen (AID 1154). The settings on record: P. falciparum Indochina infected RBC osmotic lysis, higher = more signal, called active from +8 up or from −8 down.
The nature of test [4]: plasmodial surface anion channel blockers, osmotic lysis – cell-based, P. falciparum Indochina, OD700, 2 h, primary screen (AID 1155).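 Note: lysis reports solute entry through the parasite surface anion channel PSAC.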 The note with it: P. falciparum Indochina infected erythrocytes, higher = more signal, called active from +8 up or from −8 down.
Test [5] is described as follows: changes in parasitized red cell lysis, either direction – P. falciparum Indochina, OD700, 3 h, PSAC antagonist project, primary screen (AID 1156). The settings on record: P. falciparum-infected erythrocytes, osmotic lysis, higher = more signal, called active from +8 up or from −8 down.
The nature of test [6]: plasmodial surface anion channel blockers, osmotic lysis – cell-based, P. falciparum Indochina, OD700, 18 h, primary screen (AID 1157). The settings on record: P. falciparum Indochina infected erythrocytes, osmotic lysis OD700, 18 h; higher = more signal, called active from +8 up or from −8 down.
The nature of test [7]: S6 kinase pathway phospho-S6 level changes – cell-based, A549, cytoblot, luminescence, serum-stimulated, primary screen (AID 1158).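 Note: serum-stimulated A549 lung adenocarcinoma cells; signal is phosphorylated S6 detected by cytoblot immunostaining with HRP secondary.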 The note with it: 5 h, higher = more signal.
In test [8] the target is NADPH oxidase 2 (Homo sapiens) (UniProt P04839). The test can be described thus: compounds shifting NOX2 Amplex Red fluorescence – cell-based, HEK293-NOX2, PMA-stimulated, NOX inhibitor project, primary screen (AID 1159). Note: test concentration not given here. The note with it: 45 min, higher = more signal, called active from +8 up or from −8 down.
Test [9] has as its target NADPH oxidase 4 (Homo sapiens) (UniProt Q9NPH5). The test can be described thus: compounds shifting NOX4 Amplex Red fluorescence – cell-based, HEK293-NOX4, tetracycline-induced, NOX inhibitor project, primary screen (AID 1160). The note with it: HEK293-NOX4, Amplex Red H2O2 fluorescence, 45 min; higher = more signal, called active from +8 up or from −8 down.
Test [10] concerns the target NADPH oxidase 5 (Homo sapiens) (UniProt Q96PH1). Kind of test: compounds shifting NOX5 Amplex Red fluorescence – cell-based, HEK293-NOX5, NOX inhibitor project, primary screen (AID 1161). The settings on record: HEK293-NOX5, ionomycin, 45 min, higher = more signal.
Test [11] is described as follows: compound effects on lung adenocarcinoma cell viability – A549, calcein-AM fluorescence, 48 h, basal, profiling panel (AID 1162). Note: test concentration not given here. The settings on record: higher = more signal.
The nature of test [12]: compound effects on differentiated 3T3-L1 adipocyte viability – cell-based, 3T3-L1 adipocytes, calcein-AM fluorescence, 48 h, basal, profiling panel (AID 1163). Note: test concentration not given here. The note with it: 3T3-L1 adipocytes viability, higher = more signal.
Test [13] can be described thus: compound effects on hepatocellular carcinoma cell viability – HepG2, calcein-AM fluorescence, 48 h, basal, profiling panel (AID 1164). Note: test concentration not given here. The note with it: higher = more signal.
Test [14] in a line: compound effects on multiple myeloma cell viability – MM1S, calcein-AM fluorescence, 48 h, basal, profiling panel (AID 1165).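 Note: viability of MM1S multiple myeloma cells under basal unstimulated conditions; test concentration not given here.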 The note with it: higher = more signal.
A short description of test [15]: calcein-AM signal in unstimulated myeloma cells – cell-based, calcein-AM fluorescence, 48 h, PK04 Diversity Set, profiling panel (AID 1166).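 Note: cells grown under basal conditions without added stimulus; test concentration not given here.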 The settings on record: RPMI8226 myeloma viability, higher = more signal.
The nature of test [16]: JC-1 mitochondrial signal, unstimulated HepG2 cells – cell-based, JC-1 fluorescence, 24 h, 100 nL compound, profiling panel (AID 1167). Note: test concentration not given here. The note with it: HepG2 mitochondrial potential, higher = more signal.
Test [17] in a line: JC-1 mitochondrial signal, unstimulated adipocytes – cell-based, JC-1 fluorescence, 3T3-L1 adipocytes, 24 h, 100 nL compound, profiling panel (AID 1168). Note: test concentration not given here. The note with it: JC-1 mitochondrial fluorescence, higher = more signal, called active from +8 up or from −8 down.
Test [18] in a line: JC-1 mitochondrial signal, unstimulated myeloma cells – cell-based, JC-1 fluorescence, RPMI8226, 24 h, 100 nL compound, profiling panel (AID 1169). Note: test concentration not given here. The note with it: JC-1 mitochondrial potential fluorescence, higher = more signal.
The nature of test [19]: JC-1 mitochondrial signal, unstimulated MM1S myeloma – cell-based, JC-1 fluorescence, 24 h, 100 nL compound, profiling panel (AID 1170). Note: test concentration not given here. The settings on record: MM1S mitochondrial potential, higher = more signal.
Test [20] is described as follows: resazurin metabolic signal in A549 cells – cell-based, resazurin fluorescence, 24 h, PK04 Diversity Set, profiling panel (AID 1171). Note: test concentration not given here. The settings on record: A549 viability, higher = more signal, called active from +8 up or from −8 down. On the technique in general: Alamar Blue is a resazurin reagent that responds to reducing activity.

The source made the active and inactive calls.

Chain of NADPH oxidase 4 (Homo sapiens) (Q9NPH5 whole entry, looked up): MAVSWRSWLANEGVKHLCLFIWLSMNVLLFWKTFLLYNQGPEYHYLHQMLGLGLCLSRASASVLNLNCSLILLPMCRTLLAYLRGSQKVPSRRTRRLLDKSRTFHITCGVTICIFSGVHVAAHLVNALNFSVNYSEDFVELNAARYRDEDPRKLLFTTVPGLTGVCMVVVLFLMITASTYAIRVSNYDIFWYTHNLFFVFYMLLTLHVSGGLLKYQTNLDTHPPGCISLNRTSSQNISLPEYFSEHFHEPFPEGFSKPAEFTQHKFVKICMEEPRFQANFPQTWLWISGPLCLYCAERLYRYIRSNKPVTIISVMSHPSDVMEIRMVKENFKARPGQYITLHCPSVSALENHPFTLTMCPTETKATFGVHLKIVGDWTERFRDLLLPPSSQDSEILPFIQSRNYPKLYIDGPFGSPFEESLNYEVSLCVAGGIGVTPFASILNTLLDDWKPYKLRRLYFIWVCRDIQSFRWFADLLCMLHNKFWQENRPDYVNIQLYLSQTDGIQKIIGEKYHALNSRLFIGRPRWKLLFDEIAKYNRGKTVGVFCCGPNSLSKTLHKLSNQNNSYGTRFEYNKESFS
Chain of NADPH oxidase 5 (Homo sapiens) (Q96PH1 whole entry, looked up): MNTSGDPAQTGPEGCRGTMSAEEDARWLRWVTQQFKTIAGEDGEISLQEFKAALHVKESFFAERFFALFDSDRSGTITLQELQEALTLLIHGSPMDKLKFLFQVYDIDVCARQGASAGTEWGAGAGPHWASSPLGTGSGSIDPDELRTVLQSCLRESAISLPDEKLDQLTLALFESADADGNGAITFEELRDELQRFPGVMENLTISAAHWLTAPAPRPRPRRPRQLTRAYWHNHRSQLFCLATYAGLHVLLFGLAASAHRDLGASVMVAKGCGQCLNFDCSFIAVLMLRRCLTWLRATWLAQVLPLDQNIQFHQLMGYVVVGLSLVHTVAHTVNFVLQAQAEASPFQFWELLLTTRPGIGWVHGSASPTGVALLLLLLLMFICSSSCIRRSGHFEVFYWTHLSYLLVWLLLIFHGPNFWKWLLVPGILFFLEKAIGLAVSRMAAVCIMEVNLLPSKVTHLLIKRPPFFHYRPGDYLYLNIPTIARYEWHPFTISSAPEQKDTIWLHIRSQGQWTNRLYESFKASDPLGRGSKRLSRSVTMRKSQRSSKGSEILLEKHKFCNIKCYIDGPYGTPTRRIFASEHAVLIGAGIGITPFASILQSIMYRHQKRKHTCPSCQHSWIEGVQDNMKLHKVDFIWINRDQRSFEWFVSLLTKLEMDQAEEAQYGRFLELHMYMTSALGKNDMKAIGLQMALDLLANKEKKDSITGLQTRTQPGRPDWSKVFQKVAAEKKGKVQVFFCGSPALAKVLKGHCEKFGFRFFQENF
Chain of NADPH oxidase 2 (Homo sapiens) (P04839 whole entry, looked up): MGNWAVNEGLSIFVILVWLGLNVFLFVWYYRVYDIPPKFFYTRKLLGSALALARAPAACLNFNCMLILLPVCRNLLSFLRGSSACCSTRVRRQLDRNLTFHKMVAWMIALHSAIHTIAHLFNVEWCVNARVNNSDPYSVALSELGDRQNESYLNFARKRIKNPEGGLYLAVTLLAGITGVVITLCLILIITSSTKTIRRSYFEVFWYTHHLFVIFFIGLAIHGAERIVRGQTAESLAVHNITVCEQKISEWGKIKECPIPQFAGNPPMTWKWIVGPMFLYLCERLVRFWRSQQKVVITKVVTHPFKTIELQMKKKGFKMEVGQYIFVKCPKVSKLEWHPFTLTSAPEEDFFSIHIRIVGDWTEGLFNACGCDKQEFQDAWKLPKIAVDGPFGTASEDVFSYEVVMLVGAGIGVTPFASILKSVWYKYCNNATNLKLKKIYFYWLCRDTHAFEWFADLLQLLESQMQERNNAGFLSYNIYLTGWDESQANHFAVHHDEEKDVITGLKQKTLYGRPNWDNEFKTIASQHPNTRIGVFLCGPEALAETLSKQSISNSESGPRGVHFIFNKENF

Consider `CO[C@H]1O[C@H](CO)[C@@H](OC(=O)Nc2ccc(C(F)(F)F)cc2)[C@H](OC(=O)Nc2ccc3c(c2)OCO3)[C@H]1OC(=O)Nc1ccc2c(c1)OCO2`, for which the z-score in test [1] was -0.463 (inactive); in test [3] it was 7.33 (inactive); in [4] it was 0.993 (inactive); in test [5], 0.61 (inactive); in test [6] it was 0.619 (inactive); in test [7], -0.388. Further, the z-score in test [8] is -4.33 (inactive); in [9], -0.99 (inactive); in test [10], -1.82; in test [11] it was -2.28; in test [12], 0.758; in [13] it was -2.3. Also, the z-score was -2.85 in test [14]; -2.66 in test [15]; -0.17 in test [16]; 0.298 (inactive) in [17]; -0.999 in test [18]; -1.01 in test [19]. For the same compound, the z-score in test [20] was -3.17 (inactive). The same compound displayed a composite z-score in [2] of 0.662.

On to `O=C1NC(=O)C2C1C=CC(C(O)c1c(F)cccc1Cl)N2Nc1ccccn1` (stereo not given), for which the z-score in [1] was -0.805 (inactive); in test [3], -0.0298 (inactive); in [4], 0.653 (inactive); in test [5] it was -0.254 (inactive); in [6], 0.828 (inactive); in [7], -1.1. For the same compound, the z-score in [8] is -1.84 (inactive); in [9], -3 (inactive); in test [10], -2.23; in test [11], 0.0619; in test [12] it was -0.92; in test [13], 0.0038. Besides, the z-score in test [14] is 0.312; in test [15], -0.825; in [16], -1.05; in [17], -0.957 (inactive); in test [18], -0.517; in [19], 0.15. The z-score in test [20] was -0.609 (inactive). The same compound returned a composite z-score in test [2] of 0.245.

For the compound `CCOC(=O)C[C@H]1[C@H](OC(=O)c2ccc(-c3ccccc3)cc2)[C@@H](NC(=O)c2ccc3ccccc3n2)c2cc(OCCCO)ccc2N1C(=O)c1ccccc1`, the z-score is -0.715 (inactive) in test [1]; 0.18 (inactive) in [3]; -0.168 (inactive) in test [4]; -0.571 (inactive) in test [5]; 0.261 (inactive) in test [6]; 0.893 in test [7]. Further, the z-score was -0.59 (inactive) in test [8]; -1.72 (inactive) in [9]; -1.04 in [10]; -1.05 in test [11]; 0.312 in test [12]; -0.677 in test [13]. The z-score in test [14] is 0.23; in [15], -0.248; in test [16], 1.35; in [17], -0.248 (inactive); in test [18], 0.224; in test [19] it was 0.0802. In addition, in test [20], the z-score was 0.0216 (inactive). The composite z-score in test [2] worked out at 0.0367.

With `CC1CC/C=C\[C@H]2OC34C=CCN(c5ccc6ccccc6c5)C(=O)[C@H]3N(C(CO)C(C)C)C(=O)[C@@H]4C2C(=O)O1` (stereo not given in full), the z-score is -0.488 (inactive) in test [1]; 4.35 (inactive) in [3]; 1.06 (inactive) in test [4]; 1.01 (inactive) in [5]; 0.674 (inactive) in [6]; -0.526 in [7]. For the same compound, the z-score in [8] is 1.49 (inactive); in test [9], -0.0631 (inactive); in [10], 1.68; in test [11], 0.534; in [12], -0.443; in test [13] it was 0.468. For the same compound, the z-score in test [14] was 0.36; in test [15], 0.251; in test [16], 0.356; in test [17], -0.328 (inactive); in [18], 0.145; in test [19] it was -0.158. For the same compound, in [20], the z-score is -0.294 (inactive). This compound gave a composite z-score in test [2] of 0.245.

For `CN1C2C=C(CCCO)C(C3C(=O)N(C(N)=O)C(=O)C32)C1c1cccs1` (stereo not given), the z-score in test [1] is -0.214 (inactive); in [3], 1.12 (inactive); in [4] it was 0.273 (inactive); in test [5], 0.13 (inactive); in test [6] it was 0.431 (inactive); in [7], -0.633. For the same compound, the z-score in test [8] was 0.824 (inactive); in test [9] it was -0.845 (inactive); in test [10], 0.259; in test [11], -0.452; in test [12], -0.086; in test [13] it was -0.099. Further, the z-score is -0.542 in test [14]; 0.204 in test [15]; -0.742 in [16]; -1 (inactive) in test [17]; 1.17 in test [18]; -0.0274 in test [19]. Moreover, the z-score in [20] is -0.268 (inactive). For the same compound, the composite z-score in test [2] is -0.101.
